Source: PubChem BioAssay
NPSR antag: neuropeptide S receptor (human) antagonism, cAMP; Q6W5P4; CHO-NPSR cells, cAMP TR-FRET, antagonist mode; Potency, µM (top dose mostly 38.3 µM), for inactives: at the highest dose activity change, negative = inhibition, hits mostly inhibitors; actives 1% (n = 220,000); AID 1461; further: nearly all actives have a fitted effect of over 50% in size
Gal4-VP16 FLuc: counter-screen for ROR gamma inhibitors: Gal4-VP16 reporter | Drosophila S2 Gal4-VP16 UAS-luciferase, luminescence, 20 h | Potency, µM (doses to about 53.6 µM), inactives show top-dose activity, negative = inhibition, most hits filed as inhibitors | actives 3.5% (n = 310,000);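 further: Gal4-VP16 expression switched on by copper sulfate through the metallothionein promoter; nearly all actives have a fitted effect of over 50% in size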
B2AR arrestin: beta2AR (human) beta-arrestin recruitment activity; beta-arrestin recruitment to beta2AR, cell-based reporter; P07550; Potency, µM (series often up to 46.1 µM), for the others: at the highest dose activation, actives largely listed as activators; actives 0.02% (n = 330,000);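 further: 0% = DMSO controls and full agonism = EC100 isoproterenol or metaproterenol; nearly all actives have a fitted effect of over 65% in size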
Target sequence (P07550 whole entry, looked up): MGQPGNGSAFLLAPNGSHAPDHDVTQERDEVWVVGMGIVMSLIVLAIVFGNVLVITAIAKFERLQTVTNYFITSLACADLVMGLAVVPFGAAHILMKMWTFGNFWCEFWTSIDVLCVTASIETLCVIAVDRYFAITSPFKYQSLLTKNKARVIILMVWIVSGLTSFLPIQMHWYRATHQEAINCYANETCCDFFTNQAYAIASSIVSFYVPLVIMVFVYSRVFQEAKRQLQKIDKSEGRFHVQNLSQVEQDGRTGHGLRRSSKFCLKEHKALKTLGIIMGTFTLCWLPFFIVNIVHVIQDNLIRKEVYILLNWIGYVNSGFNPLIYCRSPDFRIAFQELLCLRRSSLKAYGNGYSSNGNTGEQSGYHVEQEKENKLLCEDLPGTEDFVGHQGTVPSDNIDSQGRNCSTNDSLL
RORg inh: ROR gamma (mouse) transcription inhibition; actives 5.4% (n = 310,000); Drosophila S2 Gal4-RORgamma UAS-luciferase reporter, 20 h; Potency, µM (doses to about 53.6 µM), without a hit: at the highest dose activity change, negative = inhibition, actives largely listed as inhibitors; P51450; further: nearly all actives have a fitted effect of over 60% in size
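ROR gamma transcriptional activity was tracked as Gal4-UAS luciferase output in stably transfected Drosophila Schneider cells, with compound added 1 hr before 700 uM copper sulfate induction and a 20 hr ambient-temperature incubation.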
Numbers without * were called inactive; ? = inconclusive; · = not tested or not shown; [ ] = another dose, or the depositor's remark. Only some compounds are listed: those with a hit (about 5.7% of all), similar ones and a draw of the others. The call rests on the fitted dose curve; in most records, active means well fitted curve in the direction sought with a large enough effect; inconclusive means small, poorly fitted or top-dose-only effect, or another doubt; inactive means no such curve, though single readings can be large; an effect the other way counts as inactive or inconclusive. Unless noted, on the % scale 0 is the no-effect control and ±100 the full control effect; potency means the concentration at half of the fitted maximal effect.

SMILES	NPSR antag	Gal4-VP16 FLuc	B2AR arrestin	RORg inh
Cc1cccc(/C=N/n2c(-c3ccco3)n[nH]c2=S)c1	-39.5%	-20.0%	-0.6%	?
CC(C)(C)c1ccc(C(=O)NCCOc2ccccc2F)cc1	·	6.31µM*	-0.3%	7.08µM*
N#CCc1ccccc1[N+](=O)[O-]	·	-0.4%	·	4.5%
COc1ccc(S(=O)(=O)c2c(O)cc(C)c(NS(=O)(=O)c3ccccc3)c2C)cc1	·	-5.1%	0.2%	25.2%
O=C1C(Cc2ccccc2)NC(=S)N1Cc1ccccc1 (centres undefined)	4.9%	-20.9%	-0.5%	12.6µM*
N[C@@H](COC(c1cccc(F)c1)c1ccccc1OCc1ccccc1)C(=O)O (some centres undefined)	·	-1.4%	·	17.0%
COc1ccc(N2CCN(C(=O)c3oc4ccccc4c3NC(=O)Cc3ccc(OC)c(OC)c3)CC2)cc1	·	-4.6%	0.6%	3.7%
CCSc1nc2ccccc2n1CC(N)=O	19.8%[46.1 µM]	-14.7%	0.3%	-34.0%
COC(=O)CC(NC(=S)NC(=O)c1ccccc1)c1ccc(Br)cc1 (centres undefined)	·	?	0.3%	12.6µM*
CC(C)N(Cc1nc(-c2ccc3c(c2)OCO3)no1)Cc1nccn1C	7.3%	-7.8%	-0.2%	14.1µM*
O=c1cc(-c2ccccc2O)oc2c1ccc1ccccc12	·	-17.5%	·	7.0%
CCOC(=O)Cc1c(C)nc2c(-c3ccccc3)c(-c3ccccc3)[nH]n2c1=O	-17.3%[46.1 µM]	?	0.4%	12.6µM*
C=CCn1c2ccccc2c2n[nH]c(=S)nc21	·	3.55µM*	-0.7%	2.51µM*
CC(C)(C)c1nnc(N/N=C/c2ccccc2)n(N)c1=O	17.2%	5.62µM*	-0.5%	3.98µM*
CCC(=O)NC(=S)Nc1cccc(NC(=O)c2ccccc2Cl)c1	0.0%[46.1 µM]	-24.7%	0.2%	11.2µM*
C=CCNC(=S)NNC(=O)c1cccc(Br)c1	-8.9%[46.1 µM]	?	-0.8%	?
O=C(Nc1ccc(NC(=O)c2sc3ccccc3c2Cl)cc1)c1ccco1	-1.8%	?	-1.5%	10.7%[10 µM]
CC(C)c1ccccc1NC(=O)c1cccc(NC(=O)c2ccccc2)c1	-10.3%[46.1 µM]	0.3%	-0.7%	23.3%
CN(C)c1ncc2nc(-c3ccc(Cl)cc3)c(=O)n(C[C@H]3CCCO3)c2n1	·	-8.8%	·	-21.9%
Cc1ccsc1C(=O)NC(C)c1ccccc1 (centres undefined)	·	-11.8%	-0.5%	-37.9%
O=C(NCc1ccc(Cl)cc1)C1CCCCN1S(=O)(=O)c1ccccc1 (centres undefined)	·	12.1%	-0.6%	-15.1%
COc1ccccc1NC(=O)CC(=O)CSc1nnc(-c2ccc(C)cc2)n1-c1ccccc1	-13.7%	10µM*	-0.7%	7.08µM*
CC(C)(C)c1ccc(C(=O)Nc2ccc(C(=O)N3CCOCC3)cc2)cc1	·	-6.9%	-0.1%	2.1%
Cc1cccc(NC2=NCC(=O)N2Cc2cccs2)c1	14.7%	-3.5%	0.0%	-3.7%
NC(=S)NN=C1c2cc(S(=O)(=O)N3CCOCC3)ccc2-c2ccc(S(=O)(=O)N3CCOCC3)cc21	-11.0%	-16.6%	-2.4%	-13.5%[10 µM]
SMILES	NPSR antag	Gal4-VP16 FLuc	B2AR arrestin	RORg inh
CCCCOc1ccc(-c2c(C(=O)Nc3ccccc3)c(C)[nH]c(=S)c2C#N)cc1	10µM*	3.0%	0.3%	-1.8%
COCCN(C(=S)Nc1c(C)cc(C)cc1C)C(C)c1cccs1 (centres undefined)	-57.3%	2.0%	0.2%	10µM*
C=CCN(C(C(=O)OC)C(C)C)S(=O)(=O)C=C (centres undefined)	·	18.9%	·	-1.2%
CCc1ccc(-c2nc(CSCC(=O)NC3CC3)c(C)o2)cc1	·	?	0.4%	2µM*
CCCCC1=NN2C(=N)CC(=O)N=C2S1	-12.4%[46.1 µM]	0.7%	0.1%	10µM*
CCC(=O)Nc1nc(=S)ss1	-9.1%[46.1 µM]	?	-0.4%	-33.4%
COc1cccc(/C=N/Nc2cc(-n3nc(C)cc3-c3ccccc3)ncn2)c1O	13.9%	1µM*	-0.6%	?
CN(C(=O)CCN1C(=O)c2ccccc2C1=O)c1ccccc1	·	·	-0.1%	·
COc1cnc(-c2ccccn2)nc1Oc1c(C)cccc1C	-33.4%	20µM*	0.3%	7.08µM*
O=C(Nc1nccs1)c1ccc(Cl)s1	-1.7%[46.1 µM]	-93.2%	0.3%	10µM*
COc1ccccc1CNS(=O)(=O)c1ccc2c(c1)NC(=O)C(C)S2 (centres undefined)	·	7.4%	0.2%	4.7%
CN(C)c1ccc(C(=S)NC2CCCCC2)cc1	-13.7%	2.7%	-0.2%	8.91µM*
C=CC1CO1 (centres undefined)	·	5.9%	·	-14.0%
CNc1nnc(SCC(=O)c2c(N)n(C3CC3)c(=O)[nH]c2=O)s1	·	·	0.1%	·
COC(=O)C1(C(=O)OC)C[C@@H]2CON=C2[C@H]1c1ccccc1	·	1.5%	·	-3.7%
CCOc1ccc(CNC(=S)NCc2ccc(OCC)cc2)cc1	1.0%	?	0.2%	10µM*
CSCCC(=O)Nc1nc(-c2ccccn2)cs1	0.8%	-18.1%	11.8%	12.6µM*
O=C(O)c1ccc(NS(=O)(=O)/C=C/c2ccccc2)cc1	-5.4%[46.1 µM]	-3.7%	-0.2%	0.0%
CCc1nnc(NC(=O)c2ccc(Cl)nc2)s1	-5.8%	-15.0%	0.2%	?
CC(C)COc1ccc(CNC(=S)Nc2ccccc2)cc1Cl	·	12.6µM*	0.8%	5.01µM*
CCC(=O)NC(=S)Nc1cccc(NC(=O)c2ccccc2C)c1	2.7%	-2.3%	0.5%	?
CCCCNC(=O)N(O)C1N(CCCC)C(=O)N(CC(=O)OC)C1(C)C (centres undefined)	-2.2%[46.1 µM]	3.5%	-0.2%	-3.8%
Cc1ccc(S(=O)(=O)NCC2NCCc3ccccc32)cc1 (centres undefined)	-15.3%	5.6%	2.8%	17.8µM*
COc1ccccc1NC(=S)N=Nc1c(O)[nH]c2ccc(Br)cc12	-7.6%	5.62µM*	4.0%	2µM*
Cc1onc(-c2c(Cl)cccc2Cl)c1C(N)=S	13.5%	?	-0.2%	7.94µM*
SMILES	NPSR antag	Gal4-VP16 FLuc	B2AR arrestin	RORg inh
CCn1c(-c2cc(-c3ccccc3OC)nc3ccccc23)n[nH]c1=S	-0.8%	-3.2%	-1.0%	7.94µM*
N=c1oc2cc(O)ccc2cc1C(=O)Nc1ccc(Br)cc1	·	1.78µM*	-0.2%	1.78µM*
CN1CCN(C(=S)NC(=O)c2ccc(C(C)(C)C)cc2)CC1	3.1%	2.51µM*	-0.1%	1.41µM*
C=CCc1c(C)[nH]c2c(OC)cccc2c1=S	-7.2%	?	-0.7%	11.2µM*
Nc1cc(C(F)(F)F)ccc1OCC1CCCO1 (centres undefined)	·	12.8%	-0.1%	38.3%
CCCCNC(=S)NNC(=O)C12CC3CC(CC(C3)C1)C2	-12.6%[46.1 µM]	?	-0.2%	14.1µM*
